Where “and” joins values, the source holds several entries; their conditions need not be identical. Identical values can stand only once. Records with an inconclusive call do not appear. Some structures have more than one record in an assay (separate samples or runs), and their calls can disagree. Calls of active or inactive are those of the source. Unless noted, the call rests on the fitted dose curve; in most records, active means well fitted curve in the direction sought with a large enough effect in the repeat runs; inconclusive means weak or mixed curves; inactive means no such curve, though single readings can be large; an effect the other way counts as inactive or inconclusive.

Assay [1] is described as follows: qHTS assay to identify small molecule antagonists of the estrogen related receptor (ERR) signaling pathway from Tox21 library - cell viability counter screen (AID 1224834). Further: nearly all actives have a fitted effect of over 30% in size. The method, boiled down: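 ERR cells, 2,000/well; 6 h settle at 37 C/5% CO2; pin-tool compound transfer in DMSO; 17.5 h at 37 C; CellTiter-Fluor, 30 min; fluorescence intensity.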
In general terms: In qHTS, concentration-response curves come from the screen itself.

The target of assay [2] is Luciferin 4-monooxygenase (Photinus pyralis) (UniProt P08659). The assay can be described thus: qHTS assay to identify small molecule inhibitors of firefly luciferase (AID 1224835). Further: nearly all actives have a fitted effect of over 25% in size. Further: potency means the concentration at half of the fitted maximal effect. In outline:
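Quantitative HTS format; KM concentrations of both substrates. Purified P. pyralis FLuc activity quantified from luminescence images.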

The nature of assay [3]: qHTS assay to identify small molecule agonists of the constitutive androstane receptor (CAR) signaling pathway - cell viability counter screen (AID 1224836). Further: nearly all actives have a fitted effect of over 45% in size. The method, boiled down: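 Compound titrations (15 concentrations) went onto HepG2-CYP2B6-hCAR cells 4 h after seeding, alongside PK11195 at a final 0.75 uM; a 23 h, 37 C/5% CO2 incubation preceded CellTiter-Fluor viability measurement.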

The nature of assay [4]: qHTS assay to identify small molecule antagonists of the constitutive androstane receptor (CAR) signaling pathway - cell viability counter screen (AID 1224837). Further: nearly all actives have a fitted effect of over 45% in size. The method, boiled down: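 Viability was measured with CellTiter-Fluor in a HepG2 line carrying stably transfected hCAR and a CYP2B6-2.2kb construct. Cells were exposed for 23 hr at 37 C to 15 compound concentrations with 50 nM CITCO as agonist.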

Assay [5] addresses Nuclear receptor subfamily 1 group I member 3 (Homo sapiens) (UniProt Q14994). Put plainly: qHTS assay to identify small molecule agonists of the constitutive androstane receptor (CAR) signaling pathway (AID 1224839).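 Further: HepG2 cells stably carrying human CAR and a CYP2B6 luciferase reporter; nearly all actives have a fitted effect of over 15% in size.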 In outline:
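In this screen, CAR-driven CYP2B6 promoter activity is measured by luminescence in HepG2-CYP2B6-hCAR cells after 24 h with test compounds and 0.75 uM PK11195 (final concentration).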

A short description of assay [6]: qHTS assay to identify small molecule antagonists of the estrogen related receptor signaling pathway with the pleiotropic PPARgamma coactivator (PGC) from Tox21 10K library - cell viability counter screen (AID 1224840; active means well fitted cell-killing curve with a large enough effect in the repeat runs, not every such curve was filed as active; further: nearly all actives have a fitted effect of over 40% in size). In outline:
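Multiplexed viability counter screen in the PGC/ERR cell line: cells treated with DMSO-dissolved compounds for 17.5 hours at 37 C, then viability measured as CellTiter-Fluor fluorescence.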

Assay [7] addresses Thyrotropin receptor (Homo sapiens) (UniProt P16473). The assay can be described thus: qHTS assay to identify small molecule agonists of the thyroid stimulating hormone receptor (TSHR) signaling pathway (AID 1224843; calls by dose curve; further: nearly all actives have a fitted effect of over 45% in size). The method, boiled down: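 Using 15 concentrations per compound in triplicate, cAMP production was monitored in TSHR-HEK293 cells after 30 min compound incubation at RT; HTRF reagents followed, with fluorescence intensity recorded after 1 h.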

Assay [8] is described as follows: qHTS assay to identify small molecule agonists of the hypoxia (HIF-1) signaling pathway - cell viability counter screen (AID 1224844; calls by dose curve; further: nearly all actives have a fitted effect of over 50% in size; further: potency means the concentration at half of the fitted maximal effect). The method, boiled down: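 Cytotoxicity was measured in parallel with the HRE-driven beta-lactamase readout: after 17 hrs of compound exposure at 37C, HRE-bla ME-180 cells received CellTiter-Glo and luminescence was recorded 30 min later.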

Assay [9] in a line: qHTS assay to identify small molecule agonists of H2AX (AID 1224845; active means well fitted activation curve with a large enough effect in the signal ratio in the repeat runs, not every such curve was filed as active; the % refers to the signal ratio). In outline: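 Wild-type CHO-K1 cells plated overnight, then exposed 3 hr at 37C to compounds at 15 concentrations (0.76% DMSO). Lysed, then HTRF anti-pH2AX(S139)-cryptate/anti-H2AX-d2 detection after 24 hr at room temperature; emissions 665 and 620 nm.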
A short description of assay [10]: qHTS assay to identify small molecule agonists of the hypoxia (HIF-1) signaling pathway (AID 1224846; active means well fitted activation curve with a large enough effect in the signal ratio in the repeat runs, not every such curve was filed as active; the % refers to the signal ratio). In outline: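 Compounds from the Tox21 10K library, dissolved in DMSO, are tested for induction of a hypoxia response element–controlled beta-lactamase reporter in ME-180 cells. Exposure lasts 17 hrs at 37C after a 5 hr settling period, followed by CCF4-AM FRET substrate.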

The nature of assay [11]: qHTS assay to identify small molecule agonists of H2AX - cell viability counter screen (AID 1224847; calls by dose curve; further: top concentration of the series differs between compounds; nearly all actives have a fitted effect of over 30% in size). The method, boiled down:
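Read-out: CellTiter-Glo luminescence, 30 min RT. Cells: wild-type CHO-K1, 1000/well, 10% FBS, plated overnight at 37C. Treatment: 15 concentrations, 3 hr, 37C, 0.76% DMSO.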

The nature of assay [12]: qHTS RealTime-Glo MT Cell Viability Assay in HepG2 cells - 24 hour (AID 1224867). Further: nearly all actives have a fitted effect of over 50% in size. In outline: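 Luminescence read-out: viable HepG2 cells reduce a prosubstrate to a NanoLuc substrate, giving a signal proportional to live cell number. Reads taken at 0, 8, 16, 24, 32 and 40 h of compound exposure at 37 C.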
Assay [13] is described as follows: qHTS RealTime-Glo MT Cell Viability Assay in HEK293 cells - 32 hour (AID 1224868). Further: top concentration of the series differs between compounds; nearly all actives have a fitted effect of over 50% in size. The method, boiled down: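 Nonlytic real-time viability readout: viable cells convert prosubstrate to NanoLuc substrate, giving luminescence proportional to live cell number. HEK293, 600 cells/well, compound added after 5 h, continuous culture at 37 C.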
Assay [14] in a line: A CellTox Green Cytotoxicity Assay to monitor cytotoxicity in HEK293 cells - 0 hour (AID 1224869). Further: nearly all actives have a fitted effect of over 50% in size. The method, boiled down: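 Cells (HEK293, 600/well) and dye reagent are dispensed together. After 5 h at 37 C, 23 nL compound is pinned in. Plates stay at 37 C for 40 h with fluorescence read at 0h, 8h, 16h, 24h, 32h and 40h.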
The nature of assay [15]: qHTS assay to identify small molecule antagonists of the estrogen related receptor signaling pathway with the pleiotropic PPARgamma coactivator (PGC) from Tox21 10K library (AID 1224841; call rule not given here). In outline: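 Steps: plate 2,000 PGC/ERR cells per well; incubate 6 h at 37 C with 5% CO2; transfer compounds from DMSO stocks by pin tool; incubate 18 h at 37 C; add One-Glo; measure luminescence 30 min later.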

Assay [16] is described as follows: qHTS assay to identify small molecule agonists of the estrogen related receptor signaling pathway with the pleiotropic PPARgamma coactivator (PGC) from Tox21 10K library (AID 1224842). Further: nearly all actives have a fitted effect of over 15% in size. The method, boiled down:
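PGC/ERR reporter cells (NTP line) were seeded 2,000 per well, rested 6 h at 37 C/5% CO2, then pin-dosed with compounds in DMSO for 18 h at 37 C; luciferase read by One-Glo luminescence after 30 min at room temperature.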

Assay [17] in a line: qHTS assay to identify small molecule antagonists of the estrogen related receptor (ERR) signaling pathway from Tox21 library (AID 1224848). Further: nearly all actives have a fitted effect of over 50% in size. In outline:
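Tox21 10K compounds in DMSO tested for ERR pathway antagonism in NTP's ERR cell line; 18 h, 37 C exposure; ONE-Glo luminescence.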

The nature of assay [18]: qHTS assay to identify small molecule agonists of the estrogen related receptor (ERR) signaling pathway from Tox21 library (AID 1224849; calls by dose curve; further: nearly all actives have a fitted effect of over 15% in size). The following applies: ERR reporter cell line, ONE-Glo luciferase, 18 h; at 92.4 µM (top of the series). The method, boiled down: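 Cells carrying the ERR reporter were plated and allowed to settle for 6 h, exposed to library compounds for 18 h at 37 C, then lysed with ONE-Glo and luminescence measured.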
On the % scale 0 is the no-effect control and ±100 the full control effect.

Sequence of Thyrotropin receptor (Homo sapiens) (P16473 whole entry, looked up): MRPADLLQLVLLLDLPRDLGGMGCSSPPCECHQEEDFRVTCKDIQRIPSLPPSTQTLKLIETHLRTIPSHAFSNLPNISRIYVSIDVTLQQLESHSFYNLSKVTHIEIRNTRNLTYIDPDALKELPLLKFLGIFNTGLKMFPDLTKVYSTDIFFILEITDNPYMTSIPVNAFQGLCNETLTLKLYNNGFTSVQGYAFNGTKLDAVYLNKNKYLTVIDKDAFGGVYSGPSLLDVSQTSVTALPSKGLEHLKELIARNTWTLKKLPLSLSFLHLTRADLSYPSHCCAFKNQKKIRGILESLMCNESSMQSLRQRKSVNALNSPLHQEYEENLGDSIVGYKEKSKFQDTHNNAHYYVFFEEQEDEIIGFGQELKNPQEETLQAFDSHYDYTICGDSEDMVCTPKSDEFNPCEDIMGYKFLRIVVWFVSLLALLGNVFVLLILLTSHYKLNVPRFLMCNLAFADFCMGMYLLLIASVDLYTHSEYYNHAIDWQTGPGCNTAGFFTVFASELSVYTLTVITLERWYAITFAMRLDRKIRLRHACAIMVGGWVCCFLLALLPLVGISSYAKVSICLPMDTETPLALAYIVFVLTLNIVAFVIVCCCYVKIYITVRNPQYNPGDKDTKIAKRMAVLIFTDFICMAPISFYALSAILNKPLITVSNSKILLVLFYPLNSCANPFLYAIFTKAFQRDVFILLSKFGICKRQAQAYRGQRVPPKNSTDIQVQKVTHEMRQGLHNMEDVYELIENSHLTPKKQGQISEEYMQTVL
Sequence of Luciferin 4-monooxygenase (Photinus pyralis) (P08659 whole entry, looked up): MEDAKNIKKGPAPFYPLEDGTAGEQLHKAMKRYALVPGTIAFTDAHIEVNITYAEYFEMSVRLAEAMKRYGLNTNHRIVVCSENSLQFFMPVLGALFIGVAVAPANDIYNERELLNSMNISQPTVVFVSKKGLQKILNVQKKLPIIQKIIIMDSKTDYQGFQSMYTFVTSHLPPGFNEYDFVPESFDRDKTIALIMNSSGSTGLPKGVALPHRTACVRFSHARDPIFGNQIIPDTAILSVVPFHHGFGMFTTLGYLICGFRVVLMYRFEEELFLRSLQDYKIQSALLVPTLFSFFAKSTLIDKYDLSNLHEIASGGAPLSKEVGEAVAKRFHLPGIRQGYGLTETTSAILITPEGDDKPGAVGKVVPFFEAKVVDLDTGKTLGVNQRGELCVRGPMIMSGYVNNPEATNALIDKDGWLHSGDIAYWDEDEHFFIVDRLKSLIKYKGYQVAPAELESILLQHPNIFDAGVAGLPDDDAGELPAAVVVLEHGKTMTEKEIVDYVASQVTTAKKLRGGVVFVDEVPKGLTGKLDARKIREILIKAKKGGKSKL
Sequence of Nuclear receptor subfamily 1 group I member 3 (Homo sapiens) (Q14994 whole entry, looked up): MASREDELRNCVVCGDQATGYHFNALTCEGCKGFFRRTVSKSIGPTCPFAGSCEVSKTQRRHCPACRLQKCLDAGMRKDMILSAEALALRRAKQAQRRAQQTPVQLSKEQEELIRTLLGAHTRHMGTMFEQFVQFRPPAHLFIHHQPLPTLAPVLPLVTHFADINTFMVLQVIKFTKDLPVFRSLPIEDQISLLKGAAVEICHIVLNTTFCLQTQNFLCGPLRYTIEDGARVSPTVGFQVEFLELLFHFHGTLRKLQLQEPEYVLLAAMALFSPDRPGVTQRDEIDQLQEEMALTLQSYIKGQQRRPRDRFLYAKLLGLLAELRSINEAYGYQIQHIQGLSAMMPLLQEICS

For the compound `CCCCC/C=C\C/C=C\CCCCCCCC(=O)OC`, the Potency result in [1], in assay [2], in [3], in assay [4], in assay [5] and in assay [6] was “inactive” each time. The Potency entry in assay [7], in [8], in assay [9], in assay [11], in assay [12] and in assay [13] was “inactive” in each case. The Potency result in assay [14] was “inactive”. Also, the call in [10] was inactive.

For `OC[C@@H](O)[C@@H](O)[C@H](O)[C@@H](O)CO`, the Potency result in assay [1], in assay [2], in assay [3], in assay [4], in [6] and in [15] was “inactive” each time. Further, the Potency result in assay [16], in [7], in [8], in [9], in assay [11] and in assay [17] was “inactive” throughout. Moreover, the Potency entry in assay [12], in assay [13] and in [14] was “inactive” each time. For the same compound, in assay [10], the compound was called inactive. Also, the activity change, positive = activation in [18] is 3.67% (inactive) and 4.92% (inactive).

For `CCCCCCOC(C)=O`, the Potency result in [1], in assay [2], in assay [3], in assay [4], in assay [5] and in [6] was “inactive” in each case. Moreover, the Potency result in assay [15], in assay [16], in assay [7], in assay [9], in [17] and in assay [12] was “inactive” throughout. In addition, the Potency result in [13] and in [14] was “inactive” throughout. The Potency result in assay [8] is “inactive and 27.5 µM (active)”. In assay [10], the call was inactive. The activity change, positive = activation in assay [18] is 8.85% (inactive) and -7.41% (inactive).

As for `CC(=O)CCc1ccccc1`, the Potency entry in assay [1], in assay [2], in assay [3], in assay [4], in assay [5] and in [6] was “inactive” each time. Further, the Potency result in assay [15], in [16], in assay [7], in [8], in assay [9] and in assay [11] was “inactive” in each case. In addition, the Potency entry in assay [17], in [12], in assay [13] and in assay [14] was “inactive” throughout. Moreover, the compound was called inactive in assay [10]. Moreover, the activity change, positive = activation in assay [18] is 1.01% (inactive) and -0.812% (inactive).

Take `CC1(C)CC(N=C=O)CC(C)(CN=C=O)C1` (stereo not drawn): the Potency result in assay [1], in assay [2], in [3], in assay [4], in [5] and in assay [6] was “inactive” throughout. The Potency result in [7], in assay [8], in assay [9], in assay [11], in [12] and in assay [13] was “inactive” each time. The Potency entry in assay [14] is “inactive”. Besides, the result in [10] was inactive.

As to `CCCCCC/C=C/CCCCCCCC(=O)O`, the Potency result in [1], in assay [3], in [4], in [5], in assay [6] and in [7] was “inactive” throughout. The Potency entry in assay [8], in [9], in assay [11], in [12] and in [14] was “inactive” each time. Further, the Potency entry in assay [2] is “inactive and 71 µM (active)”. The result in assay [10] was inactive.

The values above are taken from PubChem BioAssay (Tox21).
